Test results taken from PubChem BioAssay AID1159580 (chemical genetic matrix, 2015).
The campaign covered roughly 5,500 compounds. About 2,000 (36%) were called active. About 18% were inconclusive and are not listed. Cut-off read from the data, not from the text of the source: active = normalized growth mostly below about 0.91 (no sharp cut-off); inconclusive = no clear call, values can overlap the other calls; inactive = mostly above about 0.92. Some of the results follow.

Experiment: chemical genetic growth profiling, strain panel (AID 1159580);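 note: tested at 20 µM; growth read once vehicle control cultures reached saturation at 30 °C; 1 = growth at the plate median or of vehicle wells; lower values mean less growth of the strain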
Conditions: S. cerevisiae deletion strains, growth OD
[1] = locus YDL101C, strain DUN1, stronger effect = lower value
[2] = locus YHR030C, strain SLT2, stronger effect = lower value
[3] = locus YGR229C, strain SMI1, stronger effect = lower value
[4] = locus YMR263W, strain SAP30, stronger effect = lower value
[5] = locus YNL153C, strain GIM3, stronger effect = lower value
[6] = locus YPL055C, strain LGE1, stronger effect = lower value
[7] = locus YPL241C, strain CIN2, stronger effect = lower value

Measured: normalized growth

N#Cc1ccc(NC(=O)Nc2cccc3ccccc23)cc1
active: locus YLR113W, strain HOG1, stronger effect = lower value 0.832
inactive: locus YAR019C, strain CDC15, stronger effect = lower value 0.965 | locus YBL105C, strain PKC1, stronger effect = lower value 0.974 | locus YBR135W, strain CKS1, stronger effect = lower value 0.96 | locus YBR136W, strain MEC1, stronger effect = lower value 0.971 | locus YBR160W, strain CDC28, stronger effect = lower value 0.96 | locus YDL017W, strain CDC7, stronger effect = lower value 0.974 | locus YDL028C, strain MPS1, stronger effect = lower value 0.971 | [1] 0.992 | locus YDL108W, strain KIN28, stronger effect = lower value 0.958 | locus YDL132W, strain cdc53, stronger effect = lower value 0.972 | locus YDL214C, strain PRR2, stronger effect = lower value 0.928 | locus YDR052C, strain DBF4, stronger effect = lower value 0.995 | locus YDR054C, strain cdc34, stronger effect = lower value 0.957 | locus YDR226W, strain ADK1, stronger effect = lower value 0.985 | locus YDR477W, strain SNF1, stronger effect = lower value 0.926 | locus YER123W, strain YCK3, stronger effect = lower value 0.919 | locus YER133W, strain GLC7, stronger effect = lower value 0.955 | locus YFL009W, strain cdc4, stronger effect = lower value 0.967 | locus YFL029C, strain CAK1, stronger effect = lower value 0.968 | locus YFR003C, strain YPI1, stronger effect = lower value 0.968 | locus YFR019W, strain FAB1, stronger effect = lower value 0.932 | locus YFR028C, strain CDC14, stronger effect = lower value 0.958 | locus YGR040W, strain KSS1, stronger effect = lower value 0.921 | locus YGR052W, strain FMP48, stronger effect = lower value 0.979 | locus YGR092W, strain DBF2, stronger effect = lower value 0.923 | [2] 0.938 | locus YHR079C, strain IRE1, stronger effect = lower value 0.924 | locus YHR082C, strain KSP1, stronger effect = lower value 0.986 | locus YHR205W, strain SCH9, stronger effect = lower value 0.89 | locus YIL147C, strain SLN1, stronger effect = lower value 0.963 | locus YJL095W, strain BCK1, stronger effect = lower value 0.962 | locus YJL128C, strain PBS2, stronger effect = lower value 0.955 | locus YJL157C, strain FAR1, stronger effect = lower value 0.929 | locus YJR016C, strain ILV3, stronger effect = lower value 0.966 | locus YJR066W, strain TOR1 (second series), stronger effect = lower value 0.903 | locus YJR066W, strain TOR1, stronger effect = lower value 0.972 | locus YKL048C, strain ELM1, stronger effect = lower value 0.949 | locus YKL067W, strain YNK1, stronger effect = lower value 0.941 | locus YKL101W, strain HSL1, stronger effect = lower value 0.916 | locus YKL193C, strain SDS22, stronger effect = lower value 0.963 | locus YKL203C, strain TOR2, stronger effect = lower value 0.998 | locus YLR133W, strain CKI1, stronger effect = lower value 0.913 | locus YLR403W, strain SFP1, stronger effect = lower value 0.892 | locus YML070W, strain DAK1, stronger effect = lower value 0.901 | locus YMR001C, strain CDC5, stronger effect = lower value 0.967 | locus YMR205C, strain PFK2 (second series), stronger effect = lower value 0.939 | locus YMR277W, strain FCP1, stronger effect = lower value 0.966 | locus YNL006W, strain LST8, stronger effect = lower value 0.978 | locus YNL020C, strain ARK1, stronger effect = lower value 0.917 | locus YNL161W, strain CBK1, stronger effect = lower value 0.963 | locus YNL183C, strain NPR1, stronger effect = lower value 0.943 | locus YNL207W, strain RIO2, stronger effect = lower value 0.968 | locus YNL222W, strain SSU72, stronger effect = lower value 0.967 | locus YNL307C, strain MCK1 (second series), stronger effect = lower value 0.925 | locus YOL078W, strain AVO1, stronger effect = lower value 0.972 | locus YOL136C, strain PFK27, stronger effect = lower value 0.91 | locus YOR061W, strain CKA2, stronger effect = lower value 0.929 | locus YOR119C, strain RIO1, stronger effect = lower value 0.966 | locus YOR231W, strain MKK1, stronger effect = lower value 0.887 | locus YOR329C, strain SCD5, stronger effect = lower value 0.976 | locus YPL031C, strain PHO85, stronger effect = lower value 0.92 | locus YPL153C, strain RAD53, stronger effect = lower value 0.925 | locus YPL204W, strain HRR25, stronger effect = lower value 0.909 | locus YPL209C, strain IPL1, stronger effect = lower value 0.967 | locus YPL256C, strain CLN2, stronger effect = lower value 0.872 | locus YPR025C, strain CCL1, stronger effect = lower value 0.967 | locus YPR106W, strain ISR1, stronger effect = lower value 0.958 | locus YPR111W, strain DBF20, stronger effect = lower value 0.952 | strain NNK1, stronger effect = lower value 0.967 | strain TSCII, stronger effect = lower value 0.969

NNC(=O)c1ccccc1O
inactive: locus YBR229C, strain ROT2, stronger effect = lower value 0.986 | [1] 0.975 | locus YDL134C, strain PPH21, stronger effect = lower value 0.988 | locus YDR150W, strain NUM1, stronger effect = lower value 0.892 | locus YEL061C, strain CIN8, stronger effect = lower value 0.965 | locus YGR078C, strain PAC10, stronger effect = lower value 1.01 | [3] 0.989 | [2] 1.03 | locus YHR087W, strain rtc3, stronger effect = lower value 0.99 | locus YJR043C, strain POL32, stronger effect = lower value 0.96 | locus YJR075W, strain HOC1, stronger effect = lower value 1.02 | locus YKL190W, strain CNB1, stronger effect = lower value 0.983 | locus YLR039C, strain RIC1, stronger effect = lower value 0.958 | locus YLR058C, strain SHM2 (second series), stronger effect = lower value 1 | locus YLR085C, strain ARP6, stronger effect = lower value 0.962 | locus YLR262C, strain YPT6, stronger effect = lower value 0.975 | locus YML094W, strain GIM5, stronger effect = lower value 0.963 | locus YMR219W, strain ESC1, stronger effect = lower value 0.996 | [4] 1.01 | [5] 1.01 | locus YNL298W, strain CLA4 (second series), stronger effect = lower value 0.976 | locus YNL322C, strain KRE1, stronger effect = lower value 1.01 | locus YNR030W, strain Alg12, stronger effect = lower value 1.01 | [6] 0.916 | [7] 1.11 | locus YPR135W, strain CTF4, stronger effect = lower value 0.956

CCCn1c(=O)c2[nH]c(-c3ccc(OCC(=O)Nc4ccc(C#N)cc4)cc3)nc2n(CCC)c1=O
inactive: locus YAL040C, strain CLN3, stronger effect = lower value 0.979 | locus YCL061C, strain MRC1 (second series), stronger effect = lower value 0.998 | locus YDR363W, strain ESC2, stronger effect = lower value 1.02 | locus YER002W, strain NOP16, stronger effect = lower value 1 | [3] 0.995 | [4] 0.982 | locus YMR307W, strain GAS1, stronger effect = lower value 1.02 | [5] 1.01 | locus YNL175C, strain NOP13, stronger effect = lower value 0.994 | locus YNL197C, strain WHI3, stronger effect = lower value 0.978 | locus YNL224C, strain SQS1, stronger effect = lower value 0.992 | locus YOR083W, strain WHI5 (second series), stronger effect = lower value 0.992 | [6] 0.998 | [7] 0.973
